An excerpt weighted towards active compounds, which were near 2.9% of everything screened.
PAFAH2 inh – PAFAH2 (human) inhibition | recombinant PAFAH2, FP-rhodamine activity probe, fluorescence polarization | 0.99% of 340,000 active | Q99487 | AID 492956 | inhibition, % at 3.39 µM;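 active = inhibition above the mean over all tested compounds plus 3 SD, cut at about 30% in these data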;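 also: inhibitors block probe labeling of enzyme so polarization drops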
PAFAH1B3 inh – inhibitors of human PAFAH1B3; Q15102; recombinant PAFAH1B3, FP-rhodamine probe, fluorescence polarization; inhibition, % at 3.39 µM; 0.28% of 340,000 active; AID 492972;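 active = inhibition above the screen-wide average of all tested compounds plus 3 SD, cut at about 25% in these data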
Target sequence (Q15102 whole entry, looked up): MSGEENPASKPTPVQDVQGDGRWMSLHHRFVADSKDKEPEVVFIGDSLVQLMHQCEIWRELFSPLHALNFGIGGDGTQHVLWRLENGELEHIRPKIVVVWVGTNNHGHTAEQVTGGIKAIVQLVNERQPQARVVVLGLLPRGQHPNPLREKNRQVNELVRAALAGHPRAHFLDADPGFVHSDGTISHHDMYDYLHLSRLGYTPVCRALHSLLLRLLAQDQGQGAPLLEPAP
PAFAH1B2 inh – PAFAH1B2 (human) inhibition; P68402; recombinant PAFAH1B2, FP-rhodamine activity probe, fluorescence polarization; inhibition, % at 3.39 µM; 1.2% of 340,000 active; AID 492953;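 active = inhibition above the mean of all tested compounds plus 3 SD, cut at about 24% in these data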
LYPLA1 counter – LYPLA1 (human) inhibition in PME1 counter-screen; O75608; recombinant LYPLA1, FP-Rh probe fluorescence polarization; inhibition, % at 5.9 µM; 0.16% of 320,000 active; AID 2174;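 active = inhibition above the mean of all tested compounds plus 3 SD, set per campaign, cut at about 14% in these data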;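 also: inhibitors block serine hydrolase probe labeling of LYPLA1 so polarization falls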
pPAFAH FP inh – inhibitors of human plasma PAF acetylhydrolase (pPAFAH); inhibition, % at 3.39 µM; Q13093; 1.5% of 330,000 active; recombinant pPAFAH, FP-rhodamine probe fluorescence polarization;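 active = inhibition above the mean inhibition across the screen plus 3 SD, cut at about 25% in these data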;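 also: inhibitors block binding of the rhodamine activity-based probe so polarization drops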
Target sequence (Q13093 whole entry, looked up): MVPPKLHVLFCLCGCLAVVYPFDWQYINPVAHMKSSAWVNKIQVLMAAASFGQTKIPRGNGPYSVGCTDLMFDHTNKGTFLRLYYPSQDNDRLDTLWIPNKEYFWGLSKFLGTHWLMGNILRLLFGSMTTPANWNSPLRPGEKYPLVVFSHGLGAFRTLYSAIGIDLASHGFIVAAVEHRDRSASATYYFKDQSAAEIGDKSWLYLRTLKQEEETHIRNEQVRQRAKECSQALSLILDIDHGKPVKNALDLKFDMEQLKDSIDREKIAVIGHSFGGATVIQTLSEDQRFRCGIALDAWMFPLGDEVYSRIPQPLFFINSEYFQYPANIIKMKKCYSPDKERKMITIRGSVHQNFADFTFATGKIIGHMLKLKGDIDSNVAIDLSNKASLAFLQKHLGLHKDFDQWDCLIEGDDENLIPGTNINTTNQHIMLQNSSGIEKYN
LYPLA2 inh – counter-screen for PME1 inhibitors: inhibitors of human LYPLA2; inhibition, % at 5.9 µM; O95372; AID 2177; recombinant LYPLA2, FP-Rh probe fluorescence polarization; 0.38% of 320,000 active;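 active = inhibition above the screen-wide mean plus 3 SD, limit set per campaign, cut at about 26% in these data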
pPAFAH FP conf – confirmation of human plasma PAF acetylhydrolase (pPAFAH) inhibitors. recombinant pPAFAH, FP-Rh probe fluorescence polarization. 72% of 2,300 active. shares compounds with pPAFAH FP inh. inhibition, % at 3.39 µM;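 active = mean inhibition of the triplicate above the hit cutoff set for the earlier primary screen, cut at about 25% in these data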
Numbers stand for hits.

What do the screens show for `CC(C)CCN1C(=O)c2ccc(C(=O)N3CCCCC3)cc2C1=O`?
PAFAH2 inh: inactive; PAFAH1B3 inh: inactive; PAFAH1B2 inh: inactive; LYPLA1 counter: inactive; pPAFAH FP inh: inactive; LYPLA2 inh: inactive

How did COc1ccccc1N1CCN(S(=O)(=O)c2cnc[nH]2)CC1 do in these assays?
PAFAH2 inh: inactive; PAFAH1B3 inh: inactive; PAFAH1B2 inh: inactive; LYPLA1 counter: inactive; pPAFAH FP inh: inactive; LYPLA2 inh: inactive

How did COC(=O)c1cc(S(=O)(=O)NCc2cccc(Br)c2)c[nH]1 do in these assays?
PAFAH2 inh: inactive; PAFAH1B3 inh: inactive; PAFAH1B2 inh: inactive; LYPLA1 counter: inactive; pPAFAH FP inh: inactive; LYPLA2 inh: inactive

How did CN1CCC(OC(=O)COc2ccc(Br)cc2)CC1 do in these assays?
PAFAH2 inh: inactive; PAFAH1B3 inh: inactive; PAFAH1B2 inh: inactive; LYPLA1 counter: inactive; pPAFAH FP inh: inactive; LYPLA2 inh: inactive

How did C=CCn1cc(-c2ccc(Cl)cc2)cc(C#N)c1=O do in these assays?
PAFAH2 inh: inactive; PAFAH1B3 inh: inactive; PAFAH1B2 inh: inactive; LYPLA1 counter: inactive; pPAFAH FP inh: inactive; LYPLA2 inh: inactive

How did Cc1ccc(NC(=O)C[n+]2ccn(C3=C([O-])c4ccccc4C3=O)c2)cc1 do in these assays?
PAFAH2 inh: inactive; PAFAH1B3 inh: inactive; PAFAH1B2 inh: inactive; LYPLA1 counter: inactive; pPAFAH FP inh: inactive; LYPLA2 inh: inactive

Results for NNC(=S)Nc1cccc(-c2n[nH]c(=S)o2)c1 ?
PAFAH2 inh: inactive; PAFAH1B3 inh: inactive; PAFAH1B2 inh: inactive; LYPLA1 counter: inactive; pPAFAH FP inh: 38.8; LYPLA2 inh: inactive; pPAFAH FP conf: inactive

Results for Fc1cccc(Cl)c1CSc1ccc(-c2cccnc2)nn1 ?
PAFAH2 inh: inactive; PAFAH1B3 inh: inactive; PAFAH1B2 inh: inactive; LYPLA1 counter: inactive; pPAFAH FP inh: inactive; LYPLA2 inh: inactive

What do the screens show for `Cc1c(C(=O)NNC(=O)c2ccccc2O)oc2ccc(Br)cc12`?
PAFAH2 inh: inactive; PAFAH1B3 inh: inactive; PAFAH1B2 inh: inactive; LYPLA1 counter: inactive; pPAFAH FP inh: 57.9; LYPLA2 inh: inactive; pPAFAH FP conf: 69.8

What do the screens show for `N#C/C(=C/c1ccc(F)cc1)S(=O)(=O)c1ccccc1`?
PAFAH2 inh: inactive; PAFAH1B3 inh: inactive; PAFAH1B2 inh: inactive; LYPLA1 counter: inactive; pPAFAH FP inh: inactive; LYPLA2 inh: inactive

What do the screens show for `N#CCCN(NC1=NS(=O)(=O)c2ccccc21)C(=O)c1ccccc1Br`?
PAFAH2 inh: inactive; PAFAH1B3 inh: inactive; PAFAH1B2 inh: inactive; LYPLA1 counter: inactive; pPAFAH FP inh: 50; LYPLA2 inh: inactive; pPAFAH FP conf: inactive

Results for S=C(NCCCN1CCOCC1)N1CCN(c2cccc(Cl)c2)CC1 ?
PAFAH2 inh: inactive; PAFAH1B3 inh: inactive; PAFAH1B2 inh: inactive; LYPLA1 counter: inactive; pPAFAH FP inh: inactive; LYPLA2 inh: inactive

How did CC(C)NC(=O)Nc1ccc2c(c1)C(=O)N([C@H](C)CO)C[C@H](C)[C@@H](CN(C)S(=O)(=O)c1cccs1)O2 do in these assays?
PAFAH2 inh: inactive; PAFAH1B3 inh: inactive; PAFAH1B2 inh: inactive; pPAFAH FP inh: inactive

What do the screens show for `COc1cccc(NC(=O)Cc2ccc3ccccc3c2)c1`?
PAFAH2 inh: inactive; PAFAH1B3 inh: inactive; PAFAH1B2 inh: inactive; LYPLA1 counter: inactive; pPAFAH FP inh: inactive; LYPLA2 inh: inactive

What do the screens show for `N#C/C(=C/c1ccc(O)c(O)c1)c1nc2ccccc2[nH]1`?
PAFAH2 inh: 62.5; PAFAH1B3 inh: 57.6; PAFAH1B2 inh: 44.5; LYPLA1 counter: inactive; pPAFAH FP inh: 63.4; LYPLA2 inh: inactive; pPAFAH FP conf: 79.0

How did N#Cc1c(NC(=O)c2ccccc2Cl)n(Cc2ccccc2)c2nc3ccccc3nc12 do in these assays?
PAFAH2 inh: 64.3; PAFAH1B3 inh: 63.3; PAFAH1B2 inh: 53.1; LYPLA1 counter: inactive; pPAFAH FP inh: 38.4; LYPLA2 inh: inactive; pPAFAH FP conf: 34.8

What do the screens show for `O=C(COc1ccccc1C(=O)N/N=C\c1ccc(O)c(O)c1)N/N=C/c1ccc(O)c(O)c1`?
PAFAH2 inh: 42; PAFAH1B3 inh: inactive; PAFAH1B2 inh: inactive; LYPLA1 counter: inactive; pPAFAH FP inh: 62; LYPLA2 inh: inactive; pPAFAH FP conf: 80

What do the screens show for `O=C(Oc1nsnc1N1CCCCC1)N1CCOCC1`?
PAFAH2 inh: inactive; PAFAH1B3 inh: inactive; PAFAH1B2 inh: inactive; LYPLA1 counter: inactive; pPAFAH FP inh: 79; LYPLA2 inh: inactive; pPAFAH FP conf: 73

Results for O=C1NC(=O)C(c2ccccc2[N+](=O)[O-])=C1Nc1ccc(O)c(Cl)c1 ?
PAFAH2 inh: inactive; PAFAH1B3 inh: inactive; PAFAH1B2 inh: inactive; LYPLA1 counter: inactive; pPAFAH FP inh: 44; LYPLA2 inh: inactive; pPAFAH FP conf: inactive

How did Cc1ccc(C(=O)Nc2nnc(CC(=O)N/N=C/c3ccc(O)c(O)c3)s2)cc1 do in these assays?
PAFAH2 inh: inactive; PAFAH1B3 inh: inactive; PAFAH1B2 inh: inactive; LYPLA1 counter: inactive; pPAFAH FP inh: 50.8; LYPLA2 inh: inactive; pPAFAH FP conf: 87.0

What do the screens show for `COc1cnc(-c2ccccn2)nc1Oc1ccc(Cl)c2ccccc12`?
PAFAH2 inh: inactive; PAFAH1B3 inh: inactive; PAFAH1B2 inh: inactive; LYPLA1 counter: inactive; pPAFAH FP inh: 59.9; LYPLA2 inh: inactive; pPAFAH FP conf: 64.2

What do the screens show for `CC1CCCC(C)N1/N=C/c1ccc(O)c(O)c1` (stereo unspecified)?
PAFAH2 inh: inactive; PAFAH1B3 inh: inactive; PAFAH1B2 inh: inactive; LYPLA1 counter: inactive; pPAFAH FP inh: 45.2; LYPLA2 inh: inactive; pPAFAH FP conf: inactive

Results for O=C(c1ccc(-c2cccc(C(F)(F)F)c2)o1)N1CCN(c2ccccc2O)CC1 ?
PAFAH2 inh: inactive; PAFAH1B3 inh: inactive; PAFAH1B2 inh: inactive; LYPLA1 counter: inactive; pPAFAH FP inh: inactive; LYPLA2 inh: inactive

Results for O=C(COC(=O)c1ccc(Cl)c(S(=O)(=O)N2CCCCC2)c1)NCCc1ccccc1 ?
PAFAH2 inh: inactive; PAFAH1B3 inh: inactive; PAFAH1B2 inh: inactive

What do the screens show for `CC(C)(C)c1ccc(OCc2ccc(C(=O)N/N=C/c3ccc(O)c(O)c3)cc2)cc1`?
PAFAH2 inh: inactive; PAFAH1B3 inh: inactive; PAFAH1B2 inh: inactive; LYPLA1 counter: inactive; pPAFAH FP inh: 43; LYPLA2 inh: inactive; pPAFAH FP conf: 74

How did OCCNc1nc(Cl)nc(NCc2ccco2)n1 do in these assays?
PAFAH2 inh: inactive; PAFAH1B3 inh: inactive; PAFAH1B2 inh: inactive; LYPLA1 counter: inactive; pPAFAH FP inh: inactive; LYPLA2 inh: inactive

Results for N=C1/C(=C/c2ccc(-c3cccc(C(=O)O)c3)o2)C(=O)N=C2SC=C(c3ccccc3)N12 ?
PAFAH2 inh: 32; PAFAH1B3 inh: 27; PAFAH1B2 inh: 26; LYPLA1 counter: inactive; pPAFAH FP inh: 50; LYPLA2 inh: inactive; pPAFAH FP conf: 62

How did O=C(Cc1cccc(NC(=O)C2CCN(C(=O)C3CCCCC3)CC2)c1)Nc1cccc(C(=O)N2CCCCC2)c1 do in these assays?
PAFAH2 inh: inactive; PAFAH1B3 inh: inactive; PAFAH1B2 inh: inactive

What do the screens show for `O=C(NCc1ccccc1)c1ccc2c(=O)[nH]c3c(C(=O)NCC4CCCO4)sc(=S)n3c2c1` (stereo unspecified)?
PAFAH2 inh: 54; PAFAH1B3 inh: 34; PAFAH1B2 inh: 35; LYPLA1 counter: inactive; pPAFAH FP inh: 63; LYPLA2 inh: inactive; pPAFAH FP conf: 81

Screening data (PubChem)
